# Assay outcomes deposited in PubChem BioAssay by National Center for Advancing Translational Sciences (NCATS).
# The full list was thinned out, with hits kept by preference.
# HT1080-NT tox – kills 2HG-producing HT-1080-NT fibrosarcoma cells; 1.6% of 360,000 active; Potency, µM (highest dose often 46.1 µM), hits mostly cytotoxic; AID 686970; HT-1080-NT fibrosarcoma viability, CellTiter-Glo ATP luminescence, 48 h;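 note: NT is the 2HG producing partner of a matched IDH1 knockdown line; nearly all actives have a fitted effect of over 55% in size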
#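 Luminescent CellTiter-Glo readout after 48 hours of compound exposure at 37 degrees C defined viability of HT-1080-NT cells. Activity was normalized to DMSO wells and cell-free media wells; concentration-response curves were fitted and assigned curve classes.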
# HT1080 IDH1KD tx – HT-1080 IDH1 knockdown cell toxicity (counter line); HT-1080 IDH1 knockdown viability, ATP luminescence, 48 h; Potency, µM (highest dose often 46.1 µM), actives largely listed as cytotoxic; 2% of 360,000 active; AID 686971
#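 Viability of IDH1-knockdown HT-1080 fibrosarcoma cells was assessed by CellTiter-Glo after 48 h at 37 °C with titrated compound; concentration-effect curves were classified by fit quality and response size.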
# DT40 TDP1 CPT – DT40-hTDP1 cell growth loss with CPT | chicken DT40 Tdp1-/-;hTDP1 cells + 20 nM CPT, ATP luminescence, 48 h | Potency, µM (series often up to 46.2 µM), usual class: inhibitors | 12% of 420,000 active; note: nearly all actives have a fitted effect of over 55% in size
#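 Cell growth measured by CellTiter-Glo luminescence after a minimum 48 h, 37 C compound exposure with 20 nM CPT in Tdp1-knockout DT40 cells stably expressing hTDP1, seeded 400/well; qHTS titration format.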
# TDP1 cell noCPT – qHTS for Inhibitors of human tyrosyl-DNA phosphodiesterase 1 (TDP1): qHTS in cells in absence of CPT; Potency, µM (doses to about 46.2 µM), hits mostly inhibitors; AID 686978, 2013; DT40 Tdp1-/- hTDP1 cells, no CPT, ATP luminescence, 48 h; 15% of 420,000 active; note: nearly all actives have a fitted effect of over 55% in size
#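 Seeded 400 DT40-hTDP1 cells/well (vehicle DMSO, no 20 nM CPT); pinned compounds; ≥48 hr at 37 °C; CellTiter-Glo luminescence as viability measure.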
# ALOX12 inh – blocks human arachidonate 12S-lipoxygenase; purified 12hLO, xylenol orange hydroperoxide absorbance; Potency, µM (top dose mostly 108 µM), actives largely listed as inhibitors; 1.1% of 580,000 active; AID 1671190
# Target sequence (P18054 whole entry, looked up): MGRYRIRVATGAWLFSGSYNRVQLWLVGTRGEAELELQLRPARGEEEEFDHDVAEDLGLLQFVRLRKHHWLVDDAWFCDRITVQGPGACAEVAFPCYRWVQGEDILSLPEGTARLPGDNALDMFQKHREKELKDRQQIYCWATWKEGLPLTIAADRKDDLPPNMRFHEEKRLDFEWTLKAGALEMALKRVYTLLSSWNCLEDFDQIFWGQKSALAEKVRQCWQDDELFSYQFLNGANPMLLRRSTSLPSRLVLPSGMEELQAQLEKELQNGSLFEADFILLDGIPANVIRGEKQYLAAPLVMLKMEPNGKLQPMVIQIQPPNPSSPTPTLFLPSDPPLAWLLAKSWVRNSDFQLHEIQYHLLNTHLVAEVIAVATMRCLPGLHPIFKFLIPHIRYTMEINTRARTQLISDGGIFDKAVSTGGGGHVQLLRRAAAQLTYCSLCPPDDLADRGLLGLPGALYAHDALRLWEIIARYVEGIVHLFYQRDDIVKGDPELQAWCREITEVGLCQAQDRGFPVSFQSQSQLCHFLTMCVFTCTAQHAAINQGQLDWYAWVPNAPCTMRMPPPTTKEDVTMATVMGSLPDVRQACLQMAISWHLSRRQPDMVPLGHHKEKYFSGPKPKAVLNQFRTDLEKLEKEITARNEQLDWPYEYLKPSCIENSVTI
#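 Purified human 12hLO at 150 nM in 25 mM Hepes, 0.01% Triton X-100, pH 7.0, preincubated 15 min at room temperature with compound. Reaction started with 40 uM arachidonic acid, 30 min at room temperature. Hydroperoxide measured by Fe-xylenol orange, 573/405 nm absorbance ratio.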
# IL-1B inflam inh – blocks inflammasome-driven IL-1 beta release. THP-1 LPS/ATP IL-1B secretion, AlphaLISA, 16 h; stronger effect = lower value. 4.7% of 360,000 active. activity change, % at 57.5 µM. AID 743279; in the data active = activity change below about -50%; inconclusive = mostly about -30% to -49%
#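 Secreted IL-1B measured by AlphaLISA bead assay after 16 h compound exposure of THP-1 cells; compounds (final up to 57.5 uM) added 1 h before LPS (250 ng/mL) and ATP (1.25 mM) stimulation; lower signal means less secretion.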
# Hits are given with their value; . = inactive; ? = inconclusive; / = not tested or not shown; [ ] = remark or other dose. Unless noted, calls come from the whole dose curve; as a rule, active = well fitted curve in the direction sought with a large enough effect; inconclusive = small, poorly fitted or top-dose-only effect, or another doubt; inactive = no such curve, though single readings can be large; an effect the other way counts as inactive or inconclusive.
SMILES,HT1080-NT tox,HT1080 IDH1KD tx,DT40 TDP1 CPT,TDP1 cell noCPT,ALOX12 inh,IL-1B inflam inh
COc1ccc(-c2nnc3n(CCc4ccccc4)c(=O)c4ccccc4n23)cc1OC,.,.,?,23.1µM,.,?
Cc1csc(NC(=O)CCc2c(C)nc3cc(-c4cccc(F)c4)nn3c2C)n1,.,.,16µM,21µM,.,.
COc1ccc(-c2[nH]ncc2CN(C)CCc2c(C)n[nH]c2C)c(F)c1,.,.,.,.,.,.
COc1ccccc1C(NC(=O)C1CCN(CCOc2ccccc2)CC1)c1ccccn1 (stereo not given),?,.,?,?,.,.
OC(c1ccc(F)c(F)c1)c1nc(-c2ccc3c(c2)OCO3)cs1 (stereo not given),.,.,21µM,?,?,.
O=C(CCn1cnc2ccccc21)N/N=C/c1ccccc1O,?,?,?,23.1µM,.,.
Cc1ccc2c(=O)cc(C(=O)Nc3cccc(Cl)c3)oc2c1C,/,/,/,/,.,/
CN(C)CCCN(C(=O)CCOc1ccccc1)c1nc2c(F)cccc2s1,15µM,7.3µM,5.8µM,4.6µM,.,-60
CCN(CC)S(=O)(=O)c1cc(C)c(C)c(NS(=O)(=O)/C=C/c2ccccc2)c1,/,/,/,/,.,/
CCCS(=O)(=O)Nc1cccc(-c2ccc3nnc(C)n3n2)c1,.,.,?,?,.,.
O=C(NC1CCN(c2cc(-c3ccc(Cl)cc3)[nH]n2)C1)c1ccc(Br)o1 (stereo not given),/,/,/,/,.,/
Cn1nc(C(=O)NCC(c2cccs2)N2CCOCC2)c2ccccc2c1=O (stereo not given),.,.,26µM,16µM,.,.
COc1ccc(/C=C/C(=O)OCCCC(c2ccc(F)cc2)c2ccc(F)cc2)cc1OC,/,/,/,/,.,/
COc1cccc(-c2noc(C3CCCN(C(=O)c4cccc(F)c4)C3)n2)c1 (stereo not given),.,.,?,?,.,.
COc1cc(OC)c(NC(=O)CCc2nc(-c3ccc(C)cc3)no2)cc1Cl,.,.[9.24 µM],18µM,23µM,.,.
COCCNc1nc(Cl)c(C#N)s1,.,.,.,.,.,.
CC(=O)NC(c1ccc(C)cc1)c1cc(Cl)c2cccnc2c1O (stereo not given),.,?,5.2µM,4.1µM,?,.
COc1ccc(C(CNC(=O)COc2ccc(C)c(C)c2)N2CCCCC2)cc1 (stereo not given),.,.,23.1µM,?,.,.
O=C(Nc1cccc(-c2nc3cccnc3s2)c1)c1ccco1,.,.,.,?,.,.
CCCCN(CC)CCCNC(=O)c1ccc2c(c1)N(Cc1ccc(C)cc1)C(=O)c1ccccc1S2,/,/,5.8µM,5.2µM,?,/
COc1ccc2nc(SCC(=O)N3N=C(c4ccco4)CC3c3cccs3)[nH]c2c1 (stereo not given),/,/,/,/,.,/
COc1ccccc1-c1nnc(C2CCN(S(=O)(=O)c3ccc(F)c(C)c3)CC2)o1,/,/,14.6µM,?,.,/
CCCN1CCC(Nc2nc(-c3cccnc3)nc3ccccc23)CC1,/,/,/,/,.,/
Cc1cccc(Cn2c(NCCN3CCOCC3)nc3c2c(=O)n(C)c(=O)n3C)c1,/,/,/,/,.,/
CCN1CCN(c2ccc(NC(=O)c3cc(S(=O)(=O)N4CCCC4)ccc3Cl)cc2)CC1,.,.,?,25.9µM,.,.
SMILES,HT1080-NT tox,HT1080 IDH1KD tx,DT40 TDP1 CPT,TDP1 cell noCPT,ALOX12 inh,IL-1B inflam inh
Cc1cccc(-c2nnn3c2nc(NCCc2ccc(S(N)(=O)=O)cc2)c2cc(Cl)ccc23)c1,/,/,9.2µM,5.8µM,.,/
COc1ccc(Cl)cc1-c1ccc2c(c1)C(=O)N1CCN(C(=O)c3ccco3)C[C@H]1C(=O)N2,/,/,/,/,.,/
O=c1[nH]c(C2CCN(Cc3ccc(C(F)(F)F)cc3)CC2)nn1Cc1ccccc1,/,/,/,/,.,/
O=C(CNC(=O)c1ccccn1)Nc1cccc2c(=O)[nH][nH]c(=O)c12,/,/,/,/,.,/
COCCn1nnnc1CN(Cc1cc2cc(OC)c(OC)cc2[nH]c1=O)C1CCCC1,.,.,.,.,.,.
COc1cc2c(cc1OC)-c1c(c(C(=O)NCCN3CCOCC3)nn1-c1ccccc1F)C2,/,/,/,/,.,/
CCn1cc2nc(SCC(=O)Nc3ccc(OC)c(OC)c3)n(Cc3ccc(Cl)cc3)c(=O)c2n1,/,/,18.4µM,?,.,/
CCCC(NC(C)C(=O)O)C(=O)OCC (stereo not given),/,/,/,/,.,/
C[C@]1(O)CCN(C(=O)Cc2nc(-c3ccncc3)n[nH]2)C[C@@H]1O,/,/,/,/,.,/
CCOc1ccc(S(=O)(=O)N(C(C)=O)c2ccc3oc(C)c(C(=O)OC)c3c2)cc1,/,/,1.3µM,0.58µM,.,/
Cc1ncc(-c2ccc(C)c(S(=O)(=O)Nc3cccc(C)c3C)c2)o1,/,/,/,/,.,/
O=C1N=C(N2CCCC2)S/C1=C\c1ccccc1,.,.,.,.,.,.
COc1ccc(-c2sc3ccc(N4CCOCC4)cc3c2C#CC(C)(C)O)cc1,.,.,21µM,9.2µM,?,.
Cc1nc(C(=O)NNC(=O)c2ccc(C(F)(F)F)cc2)cs1,.,?,?,20.6µM,.,.
O=C(N[C@@H]1C/C=C\C[C@H](CC(=O)N(CCO)Cc2ccccc2)C(=O)N[C@@H](Cc2ccccc2)COC1=O)OCC1c2ccccc2-c2ccccc21,.,.,16.4µM,16.4µM,.,.
CN(C(=O)CC1C(=O)NCCN1Cc1cccc(F)c1F)C1CCOCC1 (stereo not given),.,.,.,.,7.08µM,.
NNC(=O)c1sc(-c2ccccc2)cc1N,.,.,?,?,.,-54
COc1ccc(C(=O)Nc2ccc(-c3nc4ccccc4o3)cc2)cc1,/,/,/,/,.,/
COc1ccc(-c2noc([C@@H]3Cc4nc[nH]c4CN3C(=O)Nc3ccc(Cl)cc3)n2)cc1,/,/,/,/,.,/
O=c1c2oc3ccccc3c2n(Cc2ccc(Cl)cc2)c(=O)n1Cc1ccc2c(c1)OCO2,/,/,.,.,.,/
Cc1cccc(Oc2nc3ccccn3c(=O)c2/C=C(\C#N)C(=O)NC2CCS(=O)(=O)C2)c1C (stereo not given),.,.,?,?,?,-99.3
COCCNC(=O)C1(C)CCCN(Cc2ccc(-c3ccccc3)o2)C1 (stereo not given),.,.,?,?,.,.
CN(C)c1cccc(NCc2nc3c(n2Cc2ccccc2)C(=O)N(CCOc2ccccc2)CCN3)c1,/,/,/,/,.,/
O=C(Nc1ccc2c(c1)OCCO2)C(c1cc2ccccc2o1)N1CCN(C/C=C/c2ccccc2)CC1 (stereo not given),?,?,14.6µM,16.4µM,?,.
COc1ccc(-n2c(C)c(C(C)=O)c3cc(OC(=O)c4ccc(C)cc4)ccc32)cc1,/,/,?,23.1µM,.,/
CCCCC1Cc2[nH][nH]c(=O)c2C(c2ccc(F)cc2)O1 (stereo not given),?,26µM,?,?,?,.
COc1cc(/C=C/C(=O)N2CCN(c3ccccn3)CC2)cc(OC)c1OC,.,.,?,23.1µM,.,.
CCc1ccc(C(=O)COC(=O)Cc2cccc3ccccc23)cc1,/,/,/,/,.,/
Cc1ccc(C(CNC(=O)c2ccc(NC(=O)OC(C)(C)C)cc2)N2CCOCC2)o1 (stereo not given),/,/,/,/,.,/
O=C(N/N=C/c1cc([N+](=O)[O-])ccc1O)C1CCCCC1,?,?,5.2µM,4.6µM,.,.
